Test results taken from PubChem BioAssay (Tox21).
Results filed as inconclusive are left out. Where a call stands in place of a potency, no number is given. A number with no mark means an inactive call. Activity calls are given as the source filed them. Unless noted, calls come from the whole dose curve; as a rule, active = well fitted curve in the direction sought with a large enough effect in the repeat runs; inconclusive = weak or mixed curves; inactive = no such curve, though single readings can be large; an effect the other way counts as inactive or inconclusive.

Tests used:
[1] = qHTS assay to identify aromatase inhibitors - cell viability counter screen (AID 743084);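 note: cells stimulated with testosterone during compound exposure; nearly all actives have a fitted effect of over 55% in size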
[2] = biological target: Aryl hydrocarbon receptor (Homo sapiens) (UniProt P35869); assay: qHTS assay to identify small molecule that activate the aryl hydrocarbon receptor (AhR) signaling pathway (AID 743085);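 note: HG2L7.5c1 human HepG2 liver cells with stably integrated DRE-driven firefly reporter; series mostly up to about 70 µM; nearly all actives have a fitted effect of over 15% in size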
Summary of the method: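 24 h compound exposure, 37C, HepG2-derived HG2L7.5c1 cells with DRE-responsive luciferase. Readouts: fluorescence viability, then luminescence at room temperature after 30 min.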

[3] = qHTS assay to identify small molecule that activate the aryl hydrocarbon receptor (AhR) signaling pathway - cell viability counter screen (AID 743086);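 note: HepG2 liver cells carrying the AhR DRE luciferase reporter; series mostly up to about 70 µM; nearly all actives have a fitted effect of over 45% in size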
Summary of the method: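 HepG2-AhR-luc (HG2L7.5c1) cells, 4000/well, were preincubated 5 h at 37C, exposed to compound in qHTS format for 24 hr at 37C, then given CellTiter-Fluor for 30 min; viability was read as fluorescence in the reporter wells.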

[4] = biological target: Peroxisome proliferator-activated receptor gamma (Homo sapiens) (UniProt P37231); assay: qHTS assay to identify small molecule agonists of the peroxisome proliferator-activated receptor gamma (PPARg) signaling pathway (AID 743094; active = well fitted activation curve with a large enough effect in the signal ratio in the repeat runs, not every such curve was filed as active; the % refers to the signal ratio)
Summary of the method: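 Agonism was assessed in a beta-lactamase reporter system, HEK293H cells with a stably integrated UAS-bla construct under PPARg control; the 17 h treatment at 37C preceded a 1 h room-temperature FRET substrate read.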

[5] = biological target: Peroxisome proliferator-activated receptor gamma (Homo sapiens) (UniProt P37231); assay: qHTS assay to identify small molecule antagonists of the peroxisome proliferator-activated receptor gamma (PPARg) signaling pathway (AID 743191; calls by dose curve; note: series mostly up to about 63 µM; nearly all actives have a fitted effect of over 30% in size)
Summary of the method: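 GeneBLAzer PPARg UAS-bla HEK293H cells carrying a UAS-driven beta-lactamase reporter were plated at 3000 cells/well, preincubated 5 h at 37C, then given compound for 17 h at 37C; LiveBLAzer B/G FRET substrate was read after 1 h at room temperature.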

[6] = qHTS assay to identify small molecule antagonists of the peroxisome proliferator-activated receptor gamma (PPARg) signaling pathway - cell viability counter screen (AID 743194); note: nearly all actives have a fitted effect of over 55% in size
Summary of the method: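 PPARg-UAS-bla HEK293H cells were plated, rested 5 h at 37 C, then treated with compounds plus rosiglitazone (50 nM final) for 17 h at 37 C; viability was then read by CellTiter-Glo luminescence after 30 min at room temperature.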

[7] = qHTS assay for small molecule agonists of the antioxidant response element (ARE) signaling pathway (AID 743202; active = well fitted activation curve with a large enough effect in the signal ratio in the repeat runs, not every such curve was filed as active; the % refers to the signal ratio; note: potency is the fitted concentration of half-maximal effect)
Summary of the method: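 Following a 16 h, 37 C exposure of reporter HepG2 cells (ARE-driven beta-lactamase, 2,000 cells/well) to compounds, FRET substrate was applied for 2 h at room temperature and fluorescence intensity recorded.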

[8] = qHTS assay for small molecule agonists of the antioxidant response element (ARE) signaling pathway - cell viability counter screen (AID 743203; calls by dose curve; note: nearly all actives have a fitted effect of over 55% in size)
Summary of the method: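 ATP content via CellTiter-Glo luminescence served as the viability measure. Cells: ARE-bla HepG2, 2,000 per well. Exposure: 16 hrs, 37C/5% CO2.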

[9] = qHTS assay for small molecule activators of the heat shock response signaling pathway - cell viability counter screen (AID 743209); note: nearly all actives have a fitted effect of over 50% in size
Summary of the method: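 Compounds dissolved in DMSO were added to overnight-plated HSE-bla HeLa cells and left 5 h at 37 C. Cell viability was quantified by luminescence using CellTiter-Glo.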

[10] = qHTS assay for small molecule activators of the heat shock response signaling pathway (AID 743210; active = well fitted activation curve with a large enough effect in the signal ratio in the repeat runs, with a control signal flat, not every such curve was filed as active; the % refers to the signal ratio; note: series mostly up to about 63 µM)
Summary of the method: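 Heat shock element–beta-lactamase HeLa reporter cells; qHTS with compounds for 5 h at 37 C; detection by FRET substrate fluorescence after 2.5 h at RT.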

Peroxisome proliferator-activated receptor gamma (Homo sapiens), sequence (P37231 whole entry, looked up): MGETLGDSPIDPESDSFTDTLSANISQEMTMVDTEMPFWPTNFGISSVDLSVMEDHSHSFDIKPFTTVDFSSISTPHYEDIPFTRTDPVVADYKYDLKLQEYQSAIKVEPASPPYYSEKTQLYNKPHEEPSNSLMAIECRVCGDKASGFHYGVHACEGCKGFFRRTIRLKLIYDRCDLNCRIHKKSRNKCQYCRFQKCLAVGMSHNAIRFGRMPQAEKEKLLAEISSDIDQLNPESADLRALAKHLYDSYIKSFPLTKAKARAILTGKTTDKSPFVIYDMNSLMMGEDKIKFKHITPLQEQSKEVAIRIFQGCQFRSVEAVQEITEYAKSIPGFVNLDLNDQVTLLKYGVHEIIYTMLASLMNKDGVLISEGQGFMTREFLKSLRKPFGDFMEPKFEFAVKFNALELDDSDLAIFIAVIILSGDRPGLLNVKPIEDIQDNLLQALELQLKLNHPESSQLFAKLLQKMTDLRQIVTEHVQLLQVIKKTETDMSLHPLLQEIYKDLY
Aryl hydrocarbon receptor (Homo sapiens), sequence (P35869 whole entry, looked up): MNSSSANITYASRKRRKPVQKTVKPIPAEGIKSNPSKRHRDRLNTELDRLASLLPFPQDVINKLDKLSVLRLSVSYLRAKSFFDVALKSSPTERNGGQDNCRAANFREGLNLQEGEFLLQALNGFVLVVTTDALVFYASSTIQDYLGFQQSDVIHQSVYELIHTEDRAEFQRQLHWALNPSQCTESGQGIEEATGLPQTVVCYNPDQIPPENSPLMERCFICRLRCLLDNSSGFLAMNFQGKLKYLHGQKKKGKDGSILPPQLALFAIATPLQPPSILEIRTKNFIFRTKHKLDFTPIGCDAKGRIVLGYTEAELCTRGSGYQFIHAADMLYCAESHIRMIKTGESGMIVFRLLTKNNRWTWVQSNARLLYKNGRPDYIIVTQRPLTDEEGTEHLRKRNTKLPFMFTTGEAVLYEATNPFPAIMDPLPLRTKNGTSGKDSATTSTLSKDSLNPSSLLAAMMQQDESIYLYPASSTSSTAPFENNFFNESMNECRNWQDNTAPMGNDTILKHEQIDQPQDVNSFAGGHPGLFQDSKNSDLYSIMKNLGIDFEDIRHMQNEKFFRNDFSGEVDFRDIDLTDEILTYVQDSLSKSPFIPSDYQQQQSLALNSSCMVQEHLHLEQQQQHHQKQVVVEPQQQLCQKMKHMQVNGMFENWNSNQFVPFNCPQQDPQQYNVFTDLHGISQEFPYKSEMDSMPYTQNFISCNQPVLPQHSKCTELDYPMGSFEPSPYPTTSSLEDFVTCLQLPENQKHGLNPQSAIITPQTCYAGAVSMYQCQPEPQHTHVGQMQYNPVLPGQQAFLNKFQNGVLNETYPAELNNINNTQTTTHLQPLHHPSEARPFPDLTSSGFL

| Compound | Potency [1] | Potency [2] | Potency [3] | Potency [4] | Potency [5] | Potency [6] | Potency [7] | Potency [8] | outcome [9] | outcome [10] |
| --- | --- | --- | --- | --- | --- | --- | --- | --- | --- | --- |
| CC(C)Cc1nccs1 | inactive | inactive | inactive | inactive | inactive | inactive | inactive | inactive | inactive | inactive |
| C=CC(C)CCC=C(C)C (stereo not given) | inactive | inactive | inactive | inactive | inactive | inactive | inactive | inactive | inactive | inactive |
| Cc1ccccc1CCO | inactive | inactive | inactive | inactive | inactive | inactive | inactive | inactive | – | inactive |
| O=C1OC(=O)C2CC=CCC12 (stereo not given) | inactive | inactive | inactive | inactive | inactive | inactive | inactive | inactive | inactive | – |
| CCCCCCCCCCCC(=O)OCC | inactive | inactive | inactive | inactive | inactive | inactive | inactive | inactive | inactive | inactive |
| CCN(CCCCOC(=O)c1ccc(OC)c(OC)c1)C(C)Cc1ccc(OC)cc1 (stereo not given) | inactive | inactive | inactive | inactive | inactive | inactive | inactive | inactive | inactive | inactive |
| SCCOCCOCCS | inactive | inactive | inactive | inactive | inactive | inactive | – | inactive | inactive | inactive |
| CCCC(=O)OCCC(C)C | inactive | inactive | inactive | inactive | inactive | inactive | inactive | – | inactive | inactive |
| CC1(C)CC(O)CC(C)(C)N1[O] | inactive | inactive | inactive | inactive | inactive | inactive | inactive | inactive | inactive | inactive |
| OCCc1ccncc1 | inactive | inactive | inactive | inactive | inactive | inactive | inactive | inactive | inactive | inactive |
| N#C[C@@H]1CC(F)(F)CN1C(=O)CNC1CC2CCC(C1)N2c1ncccn1 (stereo not given in full) | inactive | inactive | inactive | inactive | inactive | inactive | inactive | inactive | inactive | – |
| CC(C)NC(=O)c1ccccc1N | inactive | inactive | inactive | inactive | inactive | inactive | inactive | inactive | inactive | inactive |
| CCCC(=O)OCc1ccccc1 | inactive | inactive | inactive | inactive | inactive | inactive | inactive | – | inactive | inactive |
| CCCc1ccc(OC)cc1 | inactive | inactive | inactive | inactive | inactive | inactive | inactive | inactive | inactive | inactive |
| Nc1cccc2c(=O)[nH][nH]c(=O)c12 | inactive | inactive | inactive | inactive | inactive | inactive | inactive | inactive | – | inactive |
| CCCCCCCCCCCCN1CCOCC1 | inactive | inactive | inactive | inactive | inactive | inactive | inactive | inactive | inactive | inactive |
| Nc1ncnc2c1ncn2[C@@H]1O[C@H](CO)[C@@H](O)[C@H]1O | inactive | inactive | inactive | inactive | inactive | inactive | – | inactive | inactive | inactive |
| FC1(F)C(F)(F)C(F)(F)C2(F)C(F)(C1(F)F)C(F)(F)C(F)(F)C1(F)C(F)(F)C(F)(F)C(F)(F)C(F)(F)C12F (stereo not given) | inactive | inactive | inactive | inactive | inactive | inactive | inactive | inactive | inactive | inactive |
| O=Cc1ccc([N+](=O)[O-])cc1 | inactive | inactive | inactive | inactive | inactive | inactive | inactive | inactive | inactive | inactive |
| C[Si](C)(C)O[Si](C)(C)O[Si](C)(C)C | inactive | inactive | inactive | inactive | inactive | inactive | inactive | inactive | inactive | inactive |
| O=C(OC1C[C@H]2CC[C@@H](C1)[N+]21CCCC1)C(O)(c1ccccc1)c1ccccc1 (stereo not given in full) | inactive | inactive | inactive | inactive | inactive | inactive | inactive | inactive | inactive | inactive |
| CCc1ccc(C(=O)C(C)CN2CCCCC2)cc1 (stereo not given) | inactive | inactive | inactive | inactive | inactive | inactive | 23.7 µM (active) | – | inactive | inactive |
| OCCCO | inactive | inactive | inactive | inactive | inactive | inactive | inactive | inactive | inactive | inactive |
| C=CC(=O)NC(C)(C)C | inactive | inactive | inactive | inactive | inactive | inactive | inactive | – | inactive | inactive |
